Assays:
Conditions in all cases: inducer concentration 5 mM; 6 h; Cupriavidus necator H16; minimal medium + 0.4% gluconate
[1] = test system: AcoR/P_H16_RS19445 acetoin biosensor (pEH052); assay: relative induction of RFP reporter vs primary effector (background-corrected); higher = stronger activation of the biosensor
Description: (§1)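 C. necator H16 strains, each carrying one of 21 transcription factor/inducible promoter–mRFP biosensor plasmids, were grown in minimal medium in 96-well plates (robotic platform). Each was exposed to 46 structurally or metabolically related compounds at 5 mM at 30 °C. OD-normalised RFP fluorescence was read 6 h later and expressed as relative induction (%) = 100 × (FL compound − FL uninduced)/(FL primary inducer − FL uninduced); mean of n=4.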

[2] = test system: AraC/P_araBAD L-arabinose biosensor (pEH176); assay: as above
Description: as §1

[3] = test system: BenM/P_H16_RS09790 benzoate biosensor (pEH148); assay: as above
Description: as §1

[4] = test system: FdsR/P_H16_RS03165 formate biosensor (pEH134); assay: as above
Description: as §1

[5] = test system: GabR/P_H16_RS23655 GABA biosensor (pEH256); assay: as above
Description: as §1

[6] = test system: HpdR/P_H16_RS18295 3-hydroxypropanoate biosensor (pEH010); assay: as above
Description: as §1

[7] = test system: KynR/P_H16_RS14030 L-kynurenine biosensor (pEH136); assay: as above
Description: as §1

[8] = test system: NahR/P_H16_RS08125 salicylate biosensor (pEH042); assay: as above
Description: as §1

[9] = test system: OapR/P_H16_RS01330 beta-alanine biosensor (pEH147); assay: as above
Description: as §1

[10] = test system: PcaQ/P_H16_RS30145 3,4-dihydroxybenzoate biosensor (pEH161); assay: as above
Description: as §1

[11] = test system: PhgR/P_H16_RS05530 phenylglyoxylate biosensor (pEH155); assay: as above
Description: as §1

[12] = test system: PhhR/P_H16_RS18365 L-phenylalanine biosensor (pEH137); assay: as above
Description: as §1

[13] = test system: SauR/P_H16_RS13695 sulfonatoacetate biosensor (pEH157); assay: as above
Description: as §1

[14] = test system: TtdR/P_H16_RS10665 tartrate biosensor (pEH083); assay: as above
Description: as §1

[15] = test system: XdhR/P_H16_RS05055 xanthine biosensor (pEH154); assay: as above
Description: as §1

[16] = test system: heterologous inducible system pEH002 (rhamnose/acrylate/cumate/itaconate set); assay: as above
Description: as §1

[17] = test system: heterologous inducible system pEH020 (rhamnose/acrylate/cumate/itaconate set); assay: as above
Description: as §1

[18] = test system: heterologous inducible system pEH040 (rhamnose/acrylate/cumate/itaconate set); assay: as above
Description: as §1

[19] = test system: heterologous inducible system pEH086 (rhamnose/acrylate/cumate/itaconate set); assay: as above
Description: as §1

[20] = test system: AcoR/P_H16_RS19445 acetoin biosensor (pEH052); assay: relative induction of RFP reporter vs primary effector; higher = stronger activation
Description: (§2)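 Orthogonality screen of 21 primary inducers against 21 transcription factor/inducible promoter–mRFP biosensors in C. necator H16 in minimal medium, robotic 96-well format, 5 mM inducer, 30 °C. OD-normalised RFP fluorescence was read 6 h later and expressed as relative induction (%) = 100 × (FL compound − FL uninduced)/(FL primary inducer − FL uninduced); mean of n=4. Cognate pairs (100% by definition) omitted.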

[21] = test system: AraC/P_araBAD L-arabinose biosensor (pEH176); assay: as above
Description: as §2

[22] = test system: BadR/P_H16_RS27200 cyclohexanecarboxylate biosensor (pEH159); assay: as above
Description: as §2

[23] = test system: BenM/P_H16_RS09790 benzoate biosensor (pEH148); assay: as above
Description: as §2

[24] = test system: FdsR/P_H16_RS03165 formate biosensor (pEH134); assay: as above
Description: as §2

[25] = test system: GabR/P_H16_RS23655 GABA biosensor (pEH256); assay: as above
Description: as §2

[26] = test system: HpdA/P_H16_RS24175 L-tyrosine biosensor (pEH158); assay: as above
Description: as §2

[27] = test system: NahR/P_H16_RS08125 salicylate biosensor (pEH042); assay: as above
Description: as §2

[28] = test system: OapR/P_H16_RS01330 beta-alanine biosensor (pEH147); assay: as above
Description: as §2

[29] = test system: PcaQ/P_H16_RS30145 3,4-dihydroxybenzoate biosensor (pEH161); assay: as above
Description: as §2

[30] = test system: PhgR/P_H16_RS05530 phenylglyoxylate biosensor (pEH155); assay: as above
Description: as §2

[31] = test system: SauR/P_H16_RS13695 sulfonatoacetate biosensor (pEH157); assay: as above
Description: as §2

[32] = test system: TtdR/P_H16_RS10665 tartrate biosensor (pEH083); assay: as above
Description: as §2

[33] = test system: XdhR/P_H16_RS05055 xanthine biosensor (pEH154); assay: as above
Description: as §2

[34] = test system: heterologous L-rhamnose-inducible system; assay: as above
Description: as §2

[35] = test system: heterologous acrylate-inducible system; assay: as above
Description: as §2

[36] = test system: heterologous cumate-inducible system; assay: as above
Description: as §2
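Wherever relative induction of RFP reporter vs primary effector (background-corrected) is given: RFP excited at 585 nm with emission read at 620 nm, culture medium blanks subtracted from fluorescence and absorbance prior to normalisation.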

Compound	relative induction of RFP reporter [1]	relative induction of RFP reporter [2]	relative induction of RFP reporter [3]	relative induction of RFP reporter [4]	relative induction of RFP reporter [5]	relative induction of RFP reporter [6]	relative induction of RFP reporter [7]	relative induction of RFP reporter [8]	relative induction of RFP reporter [9]	relative induction of RFP reporter [10]	relative induction of RFP reporter [11]	relative induction of RFP reporter [12]	relative induction of RFP reporter [13]	relative induction of RFP reporter [14]	relative induction of RFP reporter [15]	relative induction of RFP reporter [16]	relative induction of RFP reporter [17]	relative induction of RFP reporter [18]	relative induction of RFP reporter [19]	relative induction of RFP reporter [20]	relative induction of RFP reporter [21]	relative induction of RFP reporter [22]	relative induction of RFP reporter [23]	relative induction of RFP reporter [24]	relative induction of RFP reporter [25]	relative induction of RFP reporter [26]	relative induction of RFP reporter [27]	relative induction of RFP reporter [28]	relative induction of RFP reporter [29]	relative induction of RFP reporter [30]	relative induction of RFP reporter [31]	relative induction of RFP reporter [32]	relative induction of RFP reporter [33]	relative induction of RFP reporter [34]	relative induction of RFP reporter [35]	relative induction of RFP reporter [36]
O=S(=O)(O)CCO [isethionate]	-1.41%	-0.00384%	-0.0202%	-5.83%	-2.12%	-0.0757%	0.0938%	0.0152%	-0.424%	6.61%	-0.518%	-0.0754%	1.56%	2.47%	-0.627%	0.0178%	-1.34%	-1.22%	-0.0664%																	
O=C(O)CNC(=O)c1ccccc1 [N-benzoylglycine]	-2.37%	-0.0115%	21.2%	40.1%	-0.301%	-0.376%	0.0257%	0.0182%	-1.12%	-0.215%	-0.146%	-0.604%	-0.018%	-0.285%	-0.852%	-0.00397%	-2.44%	-1.84%	-0.117%																	
C=C(CC(=O)O)C(=O)O [itaconate]																				7.98%	-0.0132%	-0.216%	-0.0396%	-5.89%	-1.61%	-0.159%	0.0104%	-0.257%	-0.0579%	-0.453%	0.0423%	-0.0311%	-0.326%	0.00546%	-0.778%	-0.202%
CCC(=O)O [propanoate]	-1.68%	-0.00959%	-0.0373%	-1.16%	-3.91%		-0.867%	-0.000302%	-1.95%	-0.275%	-0.224%	-0.418%	0.0421%	-0.423%	-0.832%	-0.00545%	-0.954%	0.605%	-0.0388%																	
